Compounds without any hit were thinned out: in the full panel of roughly 83,000, 20% have a hit.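 Compound tested at a single concentration for 48 hours in 96-well plates; a percent growth value below 10 was scored as active.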 Unmarked numbers belong to inactive results. Active and inactive are the calls of the source.

Some test systems named below: T-47D breast; BT-549 breast; MDA-MB-435 melanoma; SW-620 colon; MCF7 breast; HCT-116 colon; KM12 colon; HCC-2998 colon.
Holding throughout (assay): NCI-60 one-dose screen, 48 h (100 = growth as untreated, 0 = no growth, -100 = all killed)
Holding throughout (details): 10 µM unless noted

Regarding `CCCCCC[C@@H](O)C/C=C\CCCCCCCC(=O)OCCOC`, the growth with T-47D breast is 94.3%; in the experiment with BT-549 breast, 99%; in the experiment on MDA-MB-435 melanoma, 110%; in the experiment on SW-620 colon, 102%; in the experiment on MCF7 breast, 100%; with HCT-116 colon it was 89.2%. Moreover, in the experiment on KM12 colon, the growth is 102%.

For `CCCc1cc(=O)oc2c3c(c4c(c12)OC(C)(C)CC4)OC(C)[C@H](C)[C@@H]3O` (some centres not stated), the growth with T-47D breast was 67.9%; in the experiment with BT-549 breast it was 108%; in the experiment on MDA-MB-435 melanoma, 112%; with SW-620 colon it was 84.3%; in the experiment on MCF7 breast, 70%; in the experiment on HCC-2998 colon, 116%. In addition, the growth in the experiment on KM12 colon was 97.8%.

In the case of `S=C(S)OCN1CCOCC1`, the growth in the experiment on T-47D breast is 88.1%; in the experiment on BT-549 breast it was 100%; with MDA-MB-435 melanoma, 88.4%; in the experiment with SW-620 colon it was 74.8%; with HCT-116 colon, 98.8%; in the experiment with HCC-2998 colon, 97.4%.

With `COc1cc([C@@H]2c3cc4c(cc3[C@H](OC3OC5COC(c6ccccc6)OC5C(O)C3O)[C@H]3COC(=O)[C@H]23)OCO4)cc(OC)c1OC` (some centres not stated), the growth with T-47D breast is 107%; with MDA-MB-435 melanoma, 22.7%; in the experiment on SW-620 colon, 43.9%; in the experiment on MCF7 breast, 10.5%; in the experiment on HCT-116 colon, 12.3%; with HCC-2998 colon, -5.24% (active). In addition, the growth in the experiment on KM12 colon was 42.9%.

Take `NC(=S)N/N=C/c1ncccc1O`: the growth was 25.2% in the experiment with T-47D breast; 35.4% in the experiment with BT-549 breast; 29.6% in the experiment on MDA-MB-435 melanoma; 35% with SW-620 colon; 5.32% (active) in the experiment with HCT-116 colon; 25.9% in the experiment on KM12 colon.

Consider `Oc1c(Cl)cc(Cl)cc1C(c1cc(Cl)cc(Cl)c1O)C(Cl)(Cl)Cl`, for which the growth was 1.95% (active) with T-47D breast; 7.91% (active) with BT-549 breast; 9.94% (active) in the experiment on SW-620 colon; 0.34% (active) with HCT-116 colon; -0.332% (active) with KM12 colon.

Turning to `O=C1C=C(Cl)C(=O)c2ccccc21`, the growth is 14.9% in the experiment with T-47D breast; 98.3% with BT-549 breast; 112% with MDA-MB-435 melanoma; 98% in the experiment with SW-620 colon; 81.3% in the experiment on MCF7 breast; 125% with HCC-2998 colon. Moreover, the growth in the experiment on KM12 colon is 99.4%.

On to `CC(C)c1ccc(Nc2n[nH]c(=S)s2)cc1`, for which the growth in the experiment on T-47D breast is 85.6%; with BT-549 breast, 96.2%; in the experiment with MDA-MB-435 melanoma, 97.1%; in the experiment with SW-620 colon it was 110%; in the experiment on HCT-116 colon it was 101%; with HCC-2998 colon it was 91%.

In the case of `O=C(c1ccccc1)C(Br)C(Br)c1ccccc1` (configuration not stated), the growth with T-47D breast is 31%; with BT-549 breast, 101%; with MDA-MB-435 melanoma, 74.6%; with SW-620 colon it was -76.9% (active); with HCT-116 colon it was -95.7% (active); with HCC-2998 colon, 93.3%. The growth with KM12 colon is 55.1%.

With `COc1ccc(NC(=O)/C(=C/N2C(=O)/C(=C/c3ccc(OC)c(OC)c3)NC2=S)C(C)=O)cc1`, the growth with T-47D breast was 19.1%; in the experiment on BT-549 breast, 55.2%; with MDA-MB-435 melanoma, 72.2%; in the experiment on SW-620 colon, 83.6%; in the experiment with HCT-116 colon it was 73.7%; in the experiment with HCC-2998 colon, 88.7%. Moreover, in the experiment with KM12 colon, the growth is 95.1%.

In the case of `CN1CCC(c2ccccc2)(c2ccccc2)C(=O)C1`, the growth in the experiment on T-47D breast was 13.7%; in the experiment with BT-549 breast, 115%; in the experiment on MDA-MB-435 melanoma it was 98.9%; in the experiment with MCF7 breast, 27.7%; in the experiment with HCT-116 colon it was 64.8%; with HCC-2998 colon, 82.1%. Moreover, the growth in the experiment on KM12 colon is 92.2%.

As for `CCSc1nc2ccccc2o1`, the growth in the experiment with T-47D breast was 106%; in the experiment with MDA-MB-435 melanoma, 111%; with SW-620 colon it was 106%; in the experiment on MCF7 breast it was 99.5%; with HCT-116 colon it was 111%; with HCC-2998 colon, 117%. The growth in the experiment with KM12 colon was 108%.

Consider `N=C1C=C(N)C(=O)c2ccccc21`, for which the growth in the experiment with T-47D breast is -46.1% (active); in the experiment with BT-549 breast, -99.1% (active); in the experiment on MDA-MB-435 melanoma it was -75.7% (active); in the experiment with SW-620 colon, -85% (active); in the experiment with HCT-116 colon it was -98.7% (active); with HCC-2998 colon it was -99.5% (active). Also, the growth in the experiment with KM12 colon was -82.4% (active).

Consider `CC(C)(C)c1ccc(CCO)cc1`, for which the growth was 106% in the experiment with T-47D breast; 89% in the experiment with MDA-MB-435 melanoma; 114% in the experiment on SW-620 colon; 101% with MCF7 breast; 99.7% in the experiment with HCT-116 colon; 95.2% in the experiment on HCC-2998 colon. The growth in the experiment on KM12 colon was 115%.

As to `CC1(C)OCC(COC(c2ccccc2)(c2ccccc2)c2ccccc2)O1` (configuration not stated), the growth was 84.3% in the experiment on T-47D breast; 119% in the experiment with BT-549 breast; 106% in the experiment on MDA-MB-435 melanoma; 104% in the experiment on SW-620 colon; 89.7% in the experiment on HCT-116 colon; 97.4% in the experiment on HCC-2998 colon. The growth in the experiment with KM12 colon was 96.5%.

In the case of `N=C(N)Sc1cccc[n+]1[O-]`, the growth was 63.1% with T-47D breast; 80.3% with BT-549 breast; 62.9% in the experiment on MDA-MB-435 melanoma; 46.9% in the experiment on SW-620 colon; 9.31% (active) in the experiment with HCT-116 colon; 74.7% in the experiment on HCC-2998 colon. The growth in the experiment on KM12 colon was 55.1%.

Take `CN(C)CCN(C)CC(C)(C)C(=O)/C=C/c1ccc(Cl)c(Cl)c1`: the growth with T-47D breast was -56.7% [100 µM] (active); in the experiment on MDA-MB-435 melanoma, -96.5% [100 µM] (active); in the experiment on SW-620 colon it was -81.1% [100 µM] (active); in the experiment on MCF7 breast, -66.4% [100 µM] (active); in the experiment on HCT-116 colon it was -93.4% [100 µM] (active); in the experiment with HCC-2998 colon it was -90.4% [100 µM] (active). In the experiment with KM12 colon, the growth is -93.4% [100 µM] (active).

As for `O=C(CBr)c1ccc(OC(=O)c2ccccc2)cc1`, the growth with T-47D breast is 95.7%; in the experiment with BT-549 breast, 105%; in the experiment on MDA-MB-435 melanoma, 106%; in the experiment on SW-620 colon it was 88.4%; with HCT-116 colon, 75.6%; in the experiment with KM12 colon, 106%.

On to `OC(c1cc2ccc(C(F)(F)F)cc2c2cc(C(F)(F)F)ccc12)C1CCCCN1` (configuration not stated), for which the growth was -90.5% (active) with T-47D breast; -100% (active) in the experiment with MDA-MB-435 melanoma; -100% (active) with SW-620 colon; -90.8% (active) in the experiment with MCF7 breast; -86.5% (active) in the experiment with HCT-116 colon; -86.7% (active) in the experiment with HCC-2998 colon. For the same compound, the growth in the experiment on KM12 colon is -97.3% (active).

Source of the values: PubChem BioAssay (NCI).
